Assay outcomes as filed in PubChem.
The list is a sample of the results.
aSyn 5UTR act: Activators via SNCA 5'UTR binding, MLPCN; hit rate 7.1% among 300,000; activity score, % (tested at 7.5 µM), hits read low; alpha-synuclein 5'UTR reporter, activators screen; in the data active = activity score below about -60%
Of the large screens only hits and unclear results are named; the others gave an inactive call.

COc1ccc(C(=O)Nc2nc3cc4c(cc3s2)OCCO4)c(OC)c1	aSyn 5UTR act -63.3
O=C(CN1C(=O)C2C3C=CC(C3)C2C1=O)Nc1ccc2c(c1)OCCO2 (centres undefined)	aSyn 5UTR act -115.8
C(=N\Nc1ccc2nncn2n1)/c1ccccn1	none
CSc1nc2ccc(NC(=O)NC(=O)c3c(F)cccc3F)cc2s1	aSyn 5UTR act -125
CCCCCC(=O)N/N=C(\C)c1ccc(NC(=O)c2ccco2)cc1	aSyn 5UTR act -107
c1ccc2[nH]c(SCc3cn4ccccc4n3)nc2c1	aSyn 5UTR act -61.7
CC(C)(C)c1ccc(NC(=O)Nc2ccc(OCC(=O)N3CCOCC3)cc2)cc1	aSyn 5UTR act -72
CCOC(=O)c1ccccc1NC(=O)CSc1ccc(-c2ccccn2)nn1	none
O=C(CN1CC(=O)Nc2ccccc21)Nc1ccc(F)c(F)c1	aSyn 5UTR act -94.3
C=CCNc1sc(C(=O)c2ccccc2)c(N)c1C#N	none
Cn1c(SCc2cccc(F)c2)nnc1-c1ccccn1	aSyn 5UTR act -142
NC(=S)N/N=C/c1ccc(C23CC4CC(CC(C4)C2)C3)cc1	aSyn 5UTR act -310
CCOC(=O)c1cccnc1SCC(=O)Nc1ccc(C)cc1	aSyn 5UTR act -64.3
N#C/C(=C\c1cn(-c2ccccc2)nc1-c1cc2ccccc2o1)c1nc2ccccc2[nH]1	aSyn 5UTR act -105.8
CC(=O)C1=C(C)OC(N)=C(C#N)C1c1cc([N+](=O)[O-])ccc1Cl (centres undefined)	aSyn 5UTR act -69
Clc1ccc2nc(N3CCCCC3)[nH]c2c1	aSyn 5UTR act -123.3
CC(/C=N/Nc1nnc2c(n1)[nH]c1ccccc12)=C\c1ccco1	aSyn 5UTR act -165
Cc1cc(O)c(NC(=O)c2ccc(Br)o2)cc1C	aSyn 5UTR act -178.4
CCCC(=O)Nc1ccc(N2CCCCC2)cc1	aSyn 5UTR act -116.3
O=C(Nc1nc2ccccc2[nH]1)c1cc(F)cc(F)c1	aSyn 5UTR act -148
Cc1cccc(CSc2nnc(-c3ccccn3)n2N)c1	aSyn 5UTR act -69
CCc1c(C)[nH]c(C(=O)OCc2ccccc2)c1C	aSyn 5UTR act -75
N#C/C(=C\c1ccc(Sc2ccccc2)o1)c1nc2ccccc2[nH]1	aSyn 5UTR act -219.2
Cc1cccc(C)c1N1CCN(C(=O)Nc2ccc3c(c2)OCCO3)CC1	aSyn 5UTR act -73.7
O=C(Nc1ccc(Cl)cc1)C1C2CCCCC21 (centres undefined)	aSyn 5UTR act -150.2
Cc1nc2nc(-c3ccc(Cl)cc3)nn2c(C)c1Cl	aSyn 5UTR act -235
Cc1ccc(/C(N)=N/OC(=O)CCC2CCCC2)cc1	aSyn 5UTR act -85
Clc1nc2ccccc2cc1/C=N/Nc1nc2ccccc2[nH]1	aSyn 5UTR act -97
O=C(CCC(=O)c1ccc[nH]1)c1ccc(Cl)cc1	aSyn 5UTR act -115.8
Cc1cc(NC(=O)CC#N)n(-c2nc3ccccc3[nH]2)n1	aSyn 5UTR act -71
Cc1ccc(-c2cc(C(=O)Nc3cccnc3)[nH]n2)c(O)c1C	aSyn 5UTR act -202
Cc1ccc(C(=O)Nc2ccc(N3CCN(C)CC3)cc2)c(Cl)c1	aSyn 5UTR act -162
Cc1nc2cc(-c3ccccc3)nn2c(C)c1CCC(=O)N1CCN(c2ccccc2)CC1	none
Cc1c(C(=O)NC2CCOC2)oc2c(F)cccc12 (centres undefined)	aSyn 5UTR act -148
Cc1ccc(NC(=S)NNC(=O)c2nn(C)c(C)c2Cl)cc1	aSyn 5UTR act -276
O=C(Nc1ccc(N2CCCC2)cc1)c1ccc2ccccc2c1	aSyn 5UTR act -143
CN(C)CCCN(C(=O)c1ccc(C(=O)c2ccccc2)cc1)c1nc2cc3c(cc2s1)OCO3	none
Cc1ccn(-c2cc(O)c(-n3ccc(C)n3)cc2O)n1	aSyn 5UTR act -85
CC(=O)NC(c1cccc([N+](=O)[O-])c1)c1ccc2cccnc2c1O (centres undefined)	none
COc1ccccc1/C=C/C(=O)c1ccc(NC(C)=O)cc1	aSyn 5UTR act -204.6
CC1CCN(c2ccc(-c3cccc(NC(=O)C(F)(F)F)c3)nn2)CC1	none
O=C(Nc1cccc(-c2nnc(-c3ccccc3)o2)c1)C1CC1	aSyn 5UTR act -89
C/C(=N/NC(=O)c1ccco1)c1ccc(NC(=O)c2ccc(Br)o2)cc1	aSyn 5UTR act -82
CCCCn1c(/C=N/Nc2nc3ccccc3[nH]2)nc2ccccc21	aSyn 5UTR act -433
Cc1cc(Cl)c(O)c(-n2nc3ccccc3n2)c1	aSyn 5UTR act -143
Nc1c(C(=O)Nc2ccc3c(c2)OCCO3)nnn1Cc1ccccc1Cl	aSyn 5UTR act -205.0
Cc1cccc(N=Nc2ccc(O)c3ncccc23)c1	none
Cc1cccc(CSc2cccc3cccnc23)c1	aSyn 5UTR act -102.6
Cc1ccccc1CSc1nnc(-c2ccccn2)n1C	aSyn 5UTR act -104
CS(=O)(=O)c1nc(-c2ccc(F)cc2)cc(C(F)(F)F)n1	aSyn 5UTR act -125.8
O=C(Nc1cccc(N2CCCC2)c1)c1cccs1	aSyn 5UTR act -66.0
COc1ccccc1/C=C/C(=O)c1ccccc1	aSyn 5UTR act -154.9
Oc1ccc(Nc2ncnc3c2oc2ccccc23)cc1	aSyn 5UTR act -116.0
O=C(CSc1nnc2sc3ccccc3n12)c1ccco1	aSyn 5UTR act -117.6
Nc1c(C(=O)NCCc2ccccc2)nnn1Cc1ccccc1	aSyn 5UTR act -75
CCCCN1CCc2c1nc1ccc(Br)cc1c2N	aSyn 5UTR act -65
N#Cc1ccsc1NC(=O)COC(=O)c1cc2ccccc2cc1O	aSyn 5UTR act -178
Clc1ccc(-c2nnc(-c3ccccc3)o2)cn1	aSyn 5UTR act -153.0
O=C(Nc1cc(-c2nc3ncccc3o2)ccc1Cl)c1ccc([N+](=O)[O-])o1	aSyn 5UTR act -200
CCOC(=O)Oc1ccc2c(=O)c(Oc3cccc(C)c3)coc2c1	aSyn 5UTR act -75
Cc1cnc(NC(=O)c2sc(Nc3ccccc3)nc2N)o1	aSyn 5UTR act -115
c1ccc(-c2ccc(-c3nc(-c4ccccn4)no3)cc2)cc1	none
Cc1nc2ccccc2c(=O)n1NCc1cc(Br)cs1	aSyn 5UTR act -81.0
Cc1ccc(-c2nc3ccccc3[nH]2)cn1	aSyn 5UTR act -99
O=C(Nc1ccc2nn(-c3ccccc3)nc2c1)c1ccc2c(c1)OCCO2	aSyn 5UTR act -82
CCC1=[N+](CC(=O)c2ccc(C)cc2)CCn2c(C)ccc21	aSyn 5UTR act -194
COc1ccc(Cn2c(SCc3ccc(C)cc3)nc3cc(OC)c(OC)cc3c2=N)cc1Cl	none
O=C1/C(=C/c2ccccc2[N+](=O)[O-])COc2ccccc21	aSyn 5UTR act -114
CCOC(=O)c1sc(Nc2nc3c(F)cccc3s2)cc1C	aSyn 5UTR act -279.6
Fc1ccc2nc(N3CCCC3)sc2c1	aSyn 5UTR act -200
N=c1c(C(=O)NCCN2CCOCC2)cc2c(=O)n3ccccc3nc2n1CCc1ccccc1	aSyn 5UTR act -83
CCOc1cc(/C=C(\C#N)C(N)=O)ccc1OCc1c(C)no[n+]1[O-]	aSyn 5UTR act -63
CC(=O)c1c(C)[nH]c(C(=O)OCc2ccc(F)cc2Cl)c1C	aSyn 5UTR act -68
COc1cc(OC)c(C(=O)Nc2cccc(C(C)=O)c2)cc1OC	aSyn 5UTR act -78
Cc1ccnc(NC(=O)C2COc3ccccc3O2)c1 (centres undefined)	aSyn 5UTR act -97.1
Cc1cccc(NCc2nc3ccccc3n2C)c1	aSyn 5UTR act -193
O=C(CCc1nnc(CCCc2ccccc2)o1)NC(C1CC1)C1CC1	aSyn 5UTR act -146
CCCc1nn(C)c(C(=O)Nc2ccc(Cl)cc2)c1Cl	aSyn 5UTR act -79
